Laboratory results: the supplement of paper PMC11732987, “Enantioselective OTUD7B fragment discovery through chemoproteomics screening and high-throughput optimisation” (Communications Chemistry, 2025)

Tests used:
Assay in all cases: log2 ratio of Biotin-Ahx-Ub-VS probe labelling (fragment/DMSO); higher = less target engagement (more negative = stronger competition), active = hit call of the paper (q ≤ 0.05, log2 ratio ≤ -1)
Settings in all cases: compound concentration: 200 uM; treatment time: 3 h
ALG13 = target: T1, ALG13 (UniProt Q9NP73)
T1 sequence (whole entry): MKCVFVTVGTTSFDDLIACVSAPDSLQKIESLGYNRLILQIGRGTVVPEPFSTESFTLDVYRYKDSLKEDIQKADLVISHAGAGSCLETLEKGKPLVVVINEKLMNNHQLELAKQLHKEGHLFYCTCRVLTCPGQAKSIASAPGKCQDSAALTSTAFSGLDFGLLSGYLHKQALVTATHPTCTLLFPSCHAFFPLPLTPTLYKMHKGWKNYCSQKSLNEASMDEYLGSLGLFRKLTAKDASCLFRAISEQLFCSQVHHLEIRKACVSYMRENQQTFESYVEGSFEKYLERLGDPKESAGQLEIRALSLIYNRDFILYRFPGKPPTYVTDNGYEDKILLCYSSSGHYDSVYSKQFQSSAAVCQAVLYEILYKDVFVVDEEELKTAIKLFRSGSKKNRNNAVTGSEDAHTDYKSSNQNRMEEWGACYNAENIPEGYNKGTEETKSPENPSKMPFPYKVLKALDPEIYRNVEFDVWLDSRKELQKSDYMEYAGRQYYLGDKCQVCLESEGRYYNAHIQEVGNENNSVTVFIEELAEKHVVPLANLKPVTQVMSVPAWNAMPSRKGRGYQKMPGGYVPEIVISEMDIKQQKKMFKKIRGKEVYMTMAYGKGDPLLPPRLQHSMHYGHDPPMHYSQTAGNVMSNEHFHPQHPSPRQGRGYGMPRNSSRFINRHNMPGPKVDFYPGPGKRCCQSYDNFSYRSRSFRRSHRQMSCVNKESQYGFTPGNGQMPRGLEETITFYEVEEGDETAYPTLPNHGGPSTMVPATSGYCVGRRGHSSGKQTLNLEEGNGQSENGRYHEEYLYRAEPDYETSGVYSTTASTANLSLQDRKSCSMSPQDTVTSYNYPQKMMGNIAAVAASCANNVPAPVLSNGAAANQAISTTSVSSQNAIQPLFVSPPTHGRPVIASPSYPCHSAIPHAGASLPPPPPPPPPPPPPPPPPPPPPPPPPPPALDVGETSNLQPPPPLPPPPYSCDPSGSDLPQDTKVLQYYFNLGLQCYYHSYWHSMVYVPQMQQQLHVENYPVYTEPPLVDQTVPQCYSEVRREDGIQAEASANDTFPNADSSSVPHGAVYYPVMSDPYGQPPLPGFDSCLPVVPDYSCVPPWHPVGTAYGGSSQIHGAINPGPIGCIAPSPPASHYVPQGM
How it was run: (§1)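 Lysate from HEK293T cells, 495 µg per sample in Tris/CHAPS/IGEPAL buffer with protease inhibitors, was treated for 3 h in triplicate with fragment at 200 µM or vehicle. Biotin-Ahx-Ub-VS was next added at 0.5 µM final for 1 h. The labelled DUBs were enriched with NeutrAvidin, digested with LysC and trypsin, and run by diaPASEF LC-MS/MS, with values given as average log2 fragment/vehicle ratios by unpaired t-test on global-median-normalised Spectronaut quantities of proteins with ≥2 unique peptides.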

ATXN3 = ATXN3 (UniProt P54252)
How it was run: as §1

BAP1 = target: T2, BAP1 (UniProt Q92560)
T2 sequence (whole entry): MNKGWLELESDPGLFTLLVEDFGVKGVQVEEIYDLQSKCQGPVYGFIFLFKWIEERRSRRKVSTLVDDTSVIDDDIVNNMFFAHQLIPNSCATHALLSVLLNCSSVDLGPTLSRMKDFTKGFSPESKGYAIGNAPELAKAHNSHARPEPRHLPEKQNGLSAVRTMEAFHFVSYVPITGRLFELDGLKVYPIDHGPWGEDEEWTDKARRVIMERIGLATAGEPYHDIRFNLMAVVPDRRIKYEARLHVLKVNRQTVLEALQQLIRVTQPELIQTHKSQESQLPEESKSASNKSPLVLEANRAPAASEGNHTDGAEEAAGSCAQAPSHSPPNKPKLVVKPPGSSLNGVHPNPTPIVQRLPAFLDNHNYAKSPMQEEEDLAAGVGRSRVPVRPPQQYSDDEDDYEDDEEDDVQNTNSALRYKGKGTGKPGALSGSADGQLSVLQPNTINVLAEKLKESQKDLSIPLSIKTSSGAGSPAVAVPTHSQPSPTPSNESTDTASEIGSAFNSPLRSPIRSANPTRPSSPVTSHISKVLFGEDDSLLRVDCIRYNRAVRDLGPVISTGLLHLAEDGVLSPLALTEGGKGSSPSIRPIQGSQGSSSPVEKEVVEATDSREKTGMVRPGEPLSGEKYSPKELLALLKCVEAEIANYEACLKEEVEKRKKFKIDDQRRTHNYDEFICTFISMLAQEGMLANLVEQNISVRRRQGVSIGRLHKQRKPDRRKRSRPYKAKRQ
How it was run: as §1

EIF3F = EIF3F (UniProt O00303)
How it was run: as §1

EIF3H = EIF3H (UniProt O15372)
How it was run: as §1

FAM105A = target: T3, FAM105A (UniProt Q9NUU6)
T3 sequence (whole entry): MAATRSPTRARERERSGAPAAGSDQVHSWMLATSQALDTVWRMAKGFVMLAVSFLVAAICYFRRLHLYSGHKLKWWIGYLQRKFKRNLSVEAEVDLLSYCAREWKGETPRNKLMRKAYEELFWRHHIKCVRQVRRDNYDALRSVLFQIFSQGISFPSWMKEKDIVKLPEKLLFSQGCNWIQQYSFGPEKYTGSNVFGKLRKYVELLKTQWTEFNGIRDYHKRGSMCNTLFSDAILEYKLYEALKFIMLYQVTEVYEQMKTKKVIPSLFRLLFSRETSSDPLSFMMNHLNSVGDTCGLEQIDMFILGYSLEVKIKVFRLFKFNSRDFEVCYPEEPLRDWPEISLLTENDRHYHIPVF
How it was run: as §1

OTUB1 = OTUB1 (UniProt Q96FW1)
How it was run: as §1

OTUD4 = target: T4, OTUD4 (UniProt Q01804)
T4 sequence (whole entry): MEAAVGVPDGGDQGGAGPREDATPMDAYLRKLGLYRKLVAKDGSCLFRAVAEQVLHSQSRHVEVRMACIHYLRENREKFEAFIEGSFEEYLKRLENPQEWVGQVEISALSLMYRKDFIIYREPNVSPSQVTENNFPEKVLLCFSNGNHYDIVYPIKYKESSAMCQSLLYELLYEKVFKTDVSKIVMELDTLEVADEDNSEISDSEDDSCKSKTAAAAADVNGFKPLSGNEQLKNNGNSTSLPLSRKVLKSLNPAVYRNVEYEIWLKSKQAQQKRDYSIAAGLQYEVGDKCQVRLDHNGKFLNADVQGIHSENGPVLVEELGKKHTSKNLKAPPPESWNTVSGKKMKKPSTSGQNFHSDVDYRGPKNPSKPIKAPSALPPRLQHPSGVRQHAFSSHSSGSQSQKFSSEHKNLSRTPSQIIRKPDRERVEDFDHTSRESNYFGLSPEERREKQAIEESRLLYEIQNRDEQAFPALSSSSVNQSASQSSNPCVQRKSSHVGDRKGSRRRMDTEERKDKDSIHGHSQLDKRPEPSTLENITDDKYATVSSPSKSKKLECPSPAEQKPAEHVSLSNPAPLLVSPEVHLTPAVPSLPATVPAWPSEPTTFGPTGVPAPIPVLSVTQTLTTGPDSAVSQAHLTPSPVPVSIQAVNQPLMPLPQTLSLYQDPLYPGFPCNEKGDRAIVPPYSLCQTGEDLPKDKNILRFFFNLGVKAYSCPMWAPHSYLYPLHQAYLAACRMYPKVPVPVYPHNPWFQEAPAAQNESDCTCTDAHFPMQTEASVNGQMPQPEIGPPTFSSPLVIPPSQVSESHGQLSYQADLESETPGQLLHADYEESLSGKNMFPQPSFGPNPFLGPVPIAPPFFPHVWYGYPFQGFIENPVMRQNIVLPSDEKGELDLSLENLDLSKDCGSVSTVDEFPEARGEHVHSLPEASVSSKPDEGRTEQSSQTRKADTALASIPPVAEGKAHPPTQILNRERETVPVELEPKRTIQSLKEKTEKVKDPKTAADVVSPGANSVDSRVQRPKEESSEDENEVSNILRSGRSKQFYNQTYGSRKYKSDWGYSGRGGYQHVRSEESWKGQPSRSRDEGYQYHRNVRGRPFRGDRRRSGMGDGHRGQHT
How it was run: as §1

OTUD5 = target: T5, OTUD5 (UniProt Q96G74)
T5 sequence (whole entry): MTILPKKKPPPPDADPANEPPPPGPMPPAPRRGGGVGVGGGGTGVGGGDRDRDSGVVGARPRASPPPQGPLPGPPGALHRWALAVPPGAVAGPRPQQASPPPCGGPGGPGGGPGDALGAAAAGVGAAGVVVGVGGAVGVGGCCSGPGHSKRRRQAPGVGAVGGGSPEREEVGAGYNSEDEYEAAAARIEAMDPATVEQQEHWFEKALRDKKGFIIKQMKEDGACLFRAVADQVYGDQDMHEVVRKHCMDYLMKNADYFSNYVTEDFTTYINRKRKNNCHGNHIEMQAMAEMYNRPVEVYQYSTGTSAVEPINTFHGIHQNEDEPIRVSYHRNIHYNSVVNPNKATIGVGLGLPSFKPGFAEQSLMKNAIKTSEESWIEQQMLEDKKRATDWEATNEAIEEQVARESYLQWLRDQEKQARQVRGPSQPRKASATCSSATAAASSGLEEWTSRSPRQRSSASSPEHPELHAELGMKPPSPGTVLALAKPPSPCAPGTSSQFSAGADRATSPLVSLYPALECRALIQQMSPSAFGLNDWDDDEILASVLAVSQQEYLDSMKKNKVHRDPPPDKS
How it was run: as §1

Measured: log2 ratio of Biotin-Ahx-Ub-VS probe labelling

OTUB1, sequence (Q96FW1 whole entry): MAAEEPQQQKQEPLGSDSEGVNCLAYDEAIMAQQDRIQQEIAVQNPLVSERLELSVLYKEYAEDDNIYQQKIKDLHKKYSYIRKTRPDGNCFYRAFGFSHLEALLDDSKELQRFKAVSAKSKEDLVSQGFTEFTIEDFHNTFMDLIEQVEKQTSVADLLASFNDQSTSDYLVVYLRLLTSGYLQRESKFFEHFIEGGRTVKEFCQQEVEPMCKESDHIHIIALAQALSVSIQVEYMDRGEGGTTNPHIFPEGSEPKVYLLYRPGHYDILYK
EIF3F, sequence (O00303 whole entry): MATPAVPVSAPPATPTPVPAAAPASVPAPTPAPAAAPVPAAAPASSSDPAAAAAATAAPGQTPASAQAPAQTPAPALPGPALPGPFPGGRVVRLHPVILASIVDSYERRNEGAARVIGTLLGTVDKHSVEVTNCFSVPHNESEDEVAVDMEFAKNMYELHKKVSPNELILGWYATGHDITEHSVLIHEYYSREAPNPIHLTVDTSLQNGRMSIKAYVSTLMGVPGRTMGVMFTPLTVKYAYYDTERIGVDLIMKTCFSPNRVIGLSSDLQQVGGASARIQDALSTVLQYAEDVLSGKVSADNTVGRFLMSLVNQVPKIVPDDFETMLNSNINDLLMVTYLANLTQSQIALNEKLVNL
EIF3H, sequence (O15372 whole entry): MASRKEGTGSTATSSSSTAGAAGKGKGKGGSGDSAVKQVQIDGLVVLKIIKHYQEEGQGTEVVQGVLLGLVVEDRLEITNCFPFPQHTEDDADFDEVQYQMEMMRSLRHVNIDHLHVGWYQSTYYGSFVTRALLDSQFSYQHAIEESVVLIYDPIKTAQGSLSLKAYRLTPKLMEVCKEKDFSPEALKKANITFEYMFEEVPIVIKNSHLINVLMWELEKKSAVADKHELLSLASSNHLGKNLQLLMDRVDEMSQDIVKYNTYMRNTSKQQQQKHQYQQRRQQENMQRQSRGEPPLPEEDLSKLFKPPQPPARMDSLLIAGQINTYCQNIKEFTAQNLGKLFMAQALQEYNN
ATXN3, sequence (P54252 whole entry): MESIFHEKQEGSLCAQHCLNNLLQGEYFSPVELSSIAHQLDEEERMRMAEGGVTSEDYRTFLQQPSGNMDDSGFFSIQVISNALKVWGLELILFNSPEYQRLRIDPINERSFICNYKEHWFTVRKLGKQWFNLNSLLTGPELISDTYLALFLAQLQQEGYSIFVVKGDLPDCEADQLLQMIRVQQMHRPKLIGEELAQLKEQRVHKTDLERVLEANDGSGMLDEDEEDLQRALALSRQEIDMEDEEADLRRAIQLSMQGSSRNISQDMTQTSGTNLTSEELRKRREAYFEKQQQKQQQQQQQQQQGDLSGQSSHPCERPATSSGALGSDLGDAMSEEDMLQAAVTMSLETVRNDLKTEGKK

Cc1cccnc1NC(=O)C1CCN(C(=O)CCl)CC1.Cl
inactive: ALG13 0.0719 | ATXN3 -0.281 | BAP1 -0.703 | EIF3F -0.244 | EIF3H 0.146 | FAM105A -0.0889 | OTUB1 -0.251 | OTUD4 -0.365 | OTUD5 -0.447
